Source: PubChem BioAssay (NCATS)
A number with no mark means an inactive call. Inconclusive results are not listed. A call without a number means that no potency is given here. The source made the active and inactive calls. The call rests on the fitted dose curve; in most records, active means well fitted curve in the direction sought with a large enough effect; inconclusive means small, poorly fitted or top-dose-only effect, or another doubt; inactive means no such curve, though single readings can be large; an effect the other way counts as inactive or inconclusive.

Legend:
[1] = target: Glutathione peroxidase 1 (Homo sapiens) (UniProt P07203); experiment: Primary qHTS Assay for Inhibitors of Recombinant Selenoprotein Glutathione Peroxidase 1 (GPX1) (AID 1845191); further: nearly all actives have a fitted effect of over 65% in size
Glutathione peroxidase 1 (Homo sapiens), sequence (P07203 whole entry, looked up): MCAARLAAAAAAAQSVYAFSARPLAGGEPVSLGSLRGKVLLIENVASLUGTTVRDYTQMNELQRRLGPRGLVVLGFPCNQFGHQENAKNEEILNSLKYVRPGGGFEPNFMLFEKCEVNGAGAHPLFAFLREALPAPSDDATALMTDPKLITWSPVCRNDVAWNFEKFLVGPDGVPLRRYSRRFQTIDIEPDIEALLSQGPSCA
Method in brief: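 10 nM GPX1 + cpd, 30 min RT; start w/ 1 mM GSH, 0.5 mM cumene hydroperoxide, 0.5 mM NADPH, 100 nM GR, 0.01% BSA; buffer 50 mM Tris-HCl pH 7.5, 2 mM EDTA, 150 mM NaCl; Fl 340/450, 0 & 15 min.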

[2] = target: Phospholipid hydroperoxide glutathione peroxidase GPX4 (Homo sapiens) (UniProt P36969); experiment: Primary qHTS Assay for Inhibitors of Recombinant Selenoprotein Glutathione Peroxidase 4 (GPX4) (AID 1845192); further: nearly all actives have a fitted effect of over 65% in size; on activity change, negative = inhibition: series mostly up to about 50 µM
Phospholipid hydroperoxide glutathione peroxidase GPX4 (Homo sapiens), sequence (P36969 whole entry, looked up): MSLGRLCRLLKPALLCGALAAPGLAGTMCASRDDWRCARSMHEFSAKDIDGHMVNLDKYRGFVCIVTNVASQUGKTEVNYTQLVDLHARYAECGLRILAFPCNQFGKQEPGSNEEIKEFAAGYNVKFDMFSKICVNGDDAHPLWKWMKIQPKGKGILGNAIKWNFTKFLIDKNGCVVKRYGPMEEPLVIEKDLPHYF
Method in brief: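 NADPH consumption, followed by fluorescence at 340/450 nm between 0 and 15 min, reports GPX4 activity via coupled glutathione reductase (100 nM). Enzyme 200 nM was pre-exposed to compound 30 min; 0.5 mM cumene hydroperoxide and 1 mM GSH served as substrates.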

[3] = target: Luciferin 4-monooxygenase (Photinus pyralis) (UniProt P08659); experiment: Primary firefly luciferase (FLuc) qHTS assay for identification of artifact compounds. (AID 1845220); further: series mostly up to about 54 µM; nearly all actives have a fitted effect of over 60% in size
Method in brief: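 FLuc 10 nM; luciferin 10 uM; ATP 10 uM; Tris-acetate pH 7.6, Mg-acetate 10 mM; 15 min RT preincubation; 5 min reaction; luminescence.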

[4] = Primary fluorescence-based thiol-reactive (MSTI) qHTS assay for identification of artifact compounds. (AID 1845221); further: nearly all actives have a fitted effect of over 65% in size; further: potency means the concentration at half of the fitted maximal effect;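 on activity change, negative = thiol reactive: series mostly up to about 54 µM; thiol-reactive compounds lower the probe fluorescence signal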
Method in brief: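 First, 4 uM MSTI in 2% DMSO/PBS pH 7.4 was dispensed; next, compounds were added; then plates sat 1 h at room temperature without light. Finally, emission at 598 nm was recorded.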

[5] = test system: Nanoluciferase (engineered Oplophorus gracilirostris luciferase); experiment: Primary Nanoluciferase (NLuc) qHTS assay for identification of artifact compounds. (AID 1845222);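 further: NLuc secreted into diluted conditioned medium of S16 cells; series mostly up to about 54 µM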
Method in brief: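 NLuc from S16 cell medium (1:55) plus test compounds, 15 min, room temperature. Luminescence after Nano-Glo (1:100) addition, 5 min.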

SMILES	Potency [1]	Potency [2]	Potency [3]	Potency [4]	Potency [5]	activity change, negative = inhibition [3]	activity change, negative = thiol reactive [4]	activity, negative = inhibition [5]
C=C1CCC2C(C)(C)CC(O)CC2(C)C1CCC(C)CC(=O)O (stereo not given)	inactive	inactive	inactive	18.5 µM (active)	inactive			
CNc1nc(Nc2cn(C(C)(C)C#N)nc2C)ncc1C(F)(F)F	inactive	inactive	inactive	inactive	inactive			
C/C=C/C=C/C1=C2C(=O)C3(C)C4C(C(=O)CC(O)/C=C/C)=C(O1)C1(C)C2C2(C)OC1(O)C4(C)OC23O (stereo not given)	inactive	inactive	inactive	5.82 µM (active)	inactive			
CC1CCC23COC(=O)C2=CC(O)CC3C1(C)CCc1ccoc1 (stereo not given)	inactive	inactive	inactive	inactive	inactive			
CC1CC2(O)OC(=O)C3=C2C(CCC3)[C@@]12C[C@@H](c1ccoc1)OC2=O (stereo not given in full)	inactive	inactive	inactive	4.65 µM (active)	inactive			
CCC[C@H](N[C@@H](C)C(=O)N1[C@H](C(=O)O)C[C@@H]2CCCC[C@@H]21)C(=O)O	inactive	inactive	inactive	inactive	inactive			
C[C@H]1CC[C@@]2(OC1)O[C@H]1CC3C4CC[C@H]5C[C@@H](O[C@@H]6O[C@H](CO)[C@H](O[C@@H]7O[C@H](CO)[C@@H](O)[C@H](O[C@@H]8OC[C@@H](O)[C@H](O)[C@H]8O)[C@H]7O[C@@H]7O[C@H](CO)[C@@H](O)[C@H](O)[C@H]7O)[C@H](O)[C@H]6O)[C@H](O)C[C@]5(C)C4=CC(=O)[C@]3(C)[C@H]1[C@@H]2C (stereo not given in full)	inactive	inactive				4.7% [at 11.6 µM]	203% [at 11.5 µM]	0% [at 11.6 µM]
